# Assay outcomes deposited in PubChem by National Center for Advancing Translational Sciences (NCATS).
# HT1080 IDH1KD tx – HT-1080 IDH1 knockdown cell toxicity (counter line); HT-1080 IDH1 knockdown viability, ATP luminescence, 48 h; Potency, µM (highest dose often 46.1 µM), most hits filed as cytotoxic; 360,000 tested, 2% active
#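 Luminescent ATP read-out (CellTiter-Glo, 10 min at room temperature) after 48 h compound exposure at 37 °C gave viability of IDH1-knockdown HT-1080 cells. Activity was normalised to DMSO and cell-free wells, then fitted as concentration-response curves.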
# HT1080-NT tox – kills 2HG-producing HT-1080-NT fibrosarcoma cells | HT-1080-NT fibrosarcoma viability, CellTiter-Glo ATP luminescence, 48 h | 360,000 tested, 1.6% active | Potency, µM (series often up to 46.1 µM), actives largely listed as cytotoxic;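 further: NT is the 2HG producing partner of a matched IDH1 knockdown line; nearly all actives have a fitted effect of over 55% in size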
#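 Read-out is CellTiter-Glo luminescence after 10 minutes at room temperature, following 48 hours' compound treatment of HT-1080-NT cells (750 cells/well, RPMI, 5% FBS, 37 degrees C).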
# uPA generation – blocks generation of uPA at the cell surface; cell surface uPA generation assay, qHTS; Potency, µM (series often up to 38.3 µM), most hits filed as inhibitors; 330,000 tested, 0.31% active; active means well fitted inhibition curve with a large enough effect; inconclusive means small, poorly fitted or top-dose-only effect; inactive means no such curve, though single readings can be large or run the other way; tested in mouse RAW 264.7 cells; further: nearly all actives have a fitted effect of over 55% in size
# DT40 TDP1 CPT – growth inhibition of DT40 Tdp1-/-;hTDP1 cells with camptothecin (screen for TDP1 inhibitors); chicken DT40 Tdp1-/-;hTDP1 cells + 20 nM CPT, ATP luminescence, 48 h; Potency, µM (series often up to 46.2 µM), usual class: inhibitors; 420,000 tested, 12% active; AID 686979; further: nearly all actives have a fitted effect of over 55% in size
#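 Cell growth measured by CellTiter-Glo luminescence after a minimum 48 h, 37 C compound exposure with 20 nM CPT in Tdp1-knockout DT40 cells stably expressing hTDP1, seeded 400/well; qHTS titration format.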
# TDP1 cell noCPT – qHTS for Inhibitors of human tyrosyl-DNA phosphodiesterase 1 (TDP1): qHTS in cells in absence of CPT. AID 686978, 2013. Potency, µM (top dose mostly 46.2 µM), hits mostly inhibitors. 420,000 tested, 15% active. DT40 Tdp1-/- hTDP1 cells, no CPT, ATP luminescence, 48 h; further: nearly all actives have a fitted effect of over 55% in size
#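 Readout: luminescence from CellTiter-Glo after 30 min in the dark at RT. Cells: DT40 Tdp1-/- with stable hTDP1, 400/well. Exposure: compounds alone, ≥48 hr, 37 °C.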
# IL1B secr inh – inhibitors of inflammasome signaling (IL-1 beta secretion) | THP-1 LPS/ATP IL-1B secretion, AlphaLISA, 16 h; stronger effect = lower value | activity change, % at 57.5 µM | 360,000 tested, 4.7% active | AID 743279; in the data active means activity change below about -50%; inconclusive means mostly about -30% to -49%
#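 Secreted IL-1B measured by AlphaLISA bead assay after 16 h compound exposure of THP-1 cells; compounds (final up to 57.5 uM) added 1 h before LPS (250 ng/mL) and ATP (1.25 mM) stimulation; lower signal means less secretion.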
# Numbers stand for hits; n = inactive; u = inconclusive; x = no result shown; [ ] = dose if it differs, or a comment. This is a sample that favours compounds with a hit; in the whole collection about 19% have one here. Unless noted, the call rests on the fitted dose curve; in most records, active means well fitted curve in the direction sought with a large enough effect; inconclusive means small, poorly fitted or top-dose-only effect, or another doubt; inactive means no such curve, though single readings can be large; an effect the other way counts as inactive or inconclusive.
SMILES,HT1080 IDH1KD tx,HT1080-NT tox,uPA generation,DT40 TDP1 CPT,TDP1 cell noCPT,IL1B secr inh
CCNC(=O)C1(C)CCCN(C(=O)c2ccc3c(c2)C(C)(C)CCC3(C)C)C1 (stereo not drawn),u,n,x,5.8µM,6.5µM,n
Cc1ccc(CNC(=O)C(=O)NCC(c2cccs2)S(=O)(=O)c2ccccc2)cc1 (stereo not drawn),x,x,x,n,n,x
O=Nc1c(O)n(Cc2ccc(Cl)cc2Cl)c2ccccc12,u,u,n,n,n,-58.0
CCOc1cc(/C=N/O)ccc1OS(=O)(=O)c1ccc(C)cc1,n,n,n,n,u,n
CC(CNC(=O)c1cccs1)c1ccc([N+](=O)[O-])cc1 (stereo not drawn),n,n,u,n,n,u
CCCCS(=O)(=O)N[C@@H](Cc1ccc(OCCCCC2CCNCC2)cc1)C(=O)O,x,x,x,n,n,x
O=C(NCc1ccc(F)cc1)c1ccc(CSCc2cccc(Cl)c2)o1,x,x,x,u,21µM,x
O=C(COC(=O)CCNS(=O)(=O)c1cccs1)Nc1ccccc1,n,n,n,n,n,n
CCCOc1ccc(C(=O)C(CN2CCOCC2)c2ccccc2)cc1 (stereo not drawn),16µM,18µM,n,13µM,8.2µM,-97
C=CCOc1ccc(CN(C)C(=O)CNC(=O)c2ccc(-c3ccccc3)cc2)cc1,u,n,u,u,20.6µM,n
COc1cccc(CCc2ccccc2OCC(CN(C)C)OC(=O)CCC(=O)O)c1 (stereo not drawn),x,x,x,15.8µM,11.2µM,x
O=C(/C=C/Sc1ccccc1)c1ccc(Cl)cc1,7.9µM,u,u,u,16µM,-99
COc1ccc(OC)c(C(=O)N2CCc3c(cnc(C)c3CNS(=O)(=O)N(C)C)C2)c1,x,x,x,n[9.04 µM],n,x
CCCCN1C2=C(C(=O)CC(C)(C)C2)C(c2ccccc2)C2=C1c1ccccc1C2=O (stereo not drawn),n,n,n,u,16.4µM,n
COc1ccc(NC(=O)Nc2nc3ccccc3s2)cc1,n,n,n,u,u,u
COc1ccc(CN2CCC3(CC2)c2ccccc2[C@@H](NC(=O)c2ccsc2)[C@@H]3OC)cc1O,x,x,x,u,n,x
COCCN(CC(=O)NC1CCCCC1)C(=O)CCCC(=O)Nc1ccccn1,n,n,n,n,n,n
OCCN1CCN(CC(O)COC(c2ccc(F)cc2)c2ccc(F)cc2)CC1 (stereo not drawn),n,n,n,n,n,-79
CCc1nc(N)nc(N)c1-c1ccc(N(C)Cc2ccccc2)c([N+](=O)[O-])c1,0.651µM,u,n,4.61µM,0.651µM,-97.8
O=S(=O)(NCC(c1ccco1)S(=O)(=O)c1cccs1)c1ccccc1 (stereo not drawn),x,x,x,u,n,x
COc1ccc(Br)cc1CN(C)CC(O)COc1ccc(Br)cc1 (stereo not drawn),u,21µM,n,u,u,-85
CCN(CC1CCCN(CCc2cccc(F)c2)C1)C(=O)c1ccoc1C (stereo not drawn),n,n,x,n,n,n
COc1ccc(C2C3=C(CCCC3=O)NC3=C2C(=O)c2ccccc23)cc1 (stereo not drawn),n,n,n,n,u,x
CN(CCOc1ccc(Br)cc1)C(=O)CNC(=O)c1ccc2ccccc2c1,n,n,n,n,u,-91.3
Clc1ccccc1-c1cc2nc(NCCCn3ccnc3)ccn2n1,n,n,x,n,n,n
SMILES,HT1080 IDH1KD tx,HT1080-NT tox,uPA generation,DT40 TDP1 CPT,TDP1 cell noCPT,IL1B secr inh
CN(CCOc1ccccc1Cl)Cc1ccccc1,n,n,u,u,n,n
CC(=O)Nc1ccc(S(=O)(=O)N(C)c2ccc(OCCOc3ccccc3F)cc2)cc1,n,u,n,u,u,n
COc1ccc(CCNC(=O)c2ccc([N+](=O)[O-])cc2)cc1,n,n,n,23µM,u,n
CC(C)CNC(=O)c1cc(=O)[nH]c2ccc(S(=O)(=O)Nc3ccc(F)cc3)cc12,n,n,n,n,n,n
O=C(CC1(O)C(=O)N(CCc2ccccc2)c2ccc(Br)cc21)c1ccccc1O (stereo not drawn),x,x,x,5.2µM,5.8µM,x
COCCNC(=O)c1sc2ncn(CC(=O)N3CCCCC3)c(=O)c2c1C,n,n,n,u,26µM,n
COc1ccc2oc(=O)c(C(=O)C[n+]3cccc(C)c3)cc2c1,n,n,n,n,n,n
CC1(C(=O)N2Cc3ccccc3C2)CCN1C(=O)C1(c2ccccc2)CC1 (stereo not drawn),n,n,x,u,21µM,n
CCc1cc2c(SCC(=O)NC3CCCC3)ncnc2s1,n,n,x,u,u,n
CCOC(=O)C1(C)CCCN1C(=O)c1ccc(C(=O)OC)cc1 (stereo not drawn),n,n,x,n,n,n
C=CCN(C(=O)CSc1nc2ccsc2c(=O)n1Cc1ccccn1)c1ccccc1,n,n,n,n,u,n
O=C(NC1CCCCC1)C(c1cccc2ccccc12)n1c(=O)c(-c2ccco2)nc2ccccc21 (stereo not drawn),n,n,x,16µM,23µM,n
